Source: PubChem BioAssay AID743325 (National Center for Advancing Translational Sciences (NCATS), 2014)
Calls of active or inactive are those of the source. Calls follow the shape of the full dose curve. Numbered stars: 1 amine (or outer) side, 2 acyl side, 3 side chain; on linkers, the order of the positions; unused ones are H or OH. Bridge positions count the residues as written; N and C are the ends. Square brackets hold non-standard residues; d marks the D form. Peptide text beside a SMILES is read from it. I, II: the chains in the order shown. Actinocin(9to1) = Cc1c2oc3c(C)ccc(C(=O)[*:1])c3nc-2c(C(=O)[*:2])c(N)c1=O; NMeV = CN[CH](C(=O)O)C(C)C; Sar = CNCC(=O)O

assay: qHTS profiling of Chloroquine Analogs as inhibitors of Plasmodium falciparum (3D7) proliferation; conditions: activity change, negative = inhibition: at 28.7 µM (top of the series) unless noted
Text: Plasmodium falciparum is a virulent malarial parasite that kills 1-2 million people worldwide each year. Transmitted by mosquitoes, the sporozoite form of the parasite enters the blood stream to infect hepatocytes, where they become merozoites that infect red blood cells (erythrocytes). Within erythrocytes, merozoites begin a […] cycle of growth and division, after which the parasite is released to infect new red blood cells. Gametocytes, which form within erythrocytes as well, circulate in the bloodstream and are ingested by the mosquito, thereby completing the life cycle. To profile malarial isolates for differential chemical responses and to identify inhibitors of malarial growth, an assay that measures P. falciparum growth and replication within erythrocytes was employed. This assay uses a DNA binding fluorescent dye (SYBR Green) to detect parasite DNA following cell lysis. Because mature erythrocytes lack DNA, only Plasmodium-derived DNA is detected.
The SYBR Green viability assay was adapted from a method described previously (Plouffe et al., 2008). For screening 3 ul culture medium was dispensed into 1536 well black clear bottom plates (Aurora Biotechnologies) using a Multidrop Combi (Thermo Fisher Scientific Inc.), 23 nL compounds in DMSO were added by a pin tool (Kalypsys), and 5 ul of erythrocytes infected with P. falciparum (0.3% parasitemia, 2.5% hematocrit final concentration) were added. The plates were incubated at 37 C in a humidified incubator in 5% CO2 for 72 h, and 2 ul lysis buffer (20 mM Tris HCl, 10 mM EDTA, 0.16% saponin, 1.6% triton X, 10X SYBR Green I supplied as 10,000X […] by Invitrogen) was added to each well. The plates were mixed for 25 sec with gentle shaking and incubated overnight at room temperature in the dark. The following morning, fluorescence intensity at 485(14) nm excitation and 535(25) nm emission wavelengths was measured on an EnVision (Perkin Elmer) plate reader. Plate reads were normalized relative to the control inhibitor (0.29 uM artemisinin) and vehicle (DMSO) wells present on each plate and then corrected by an algorithm using vehicle-only control plates at the beginning and end of the compound plate stack.

Row | Compound | activity change, negative = inhibition | Potency
1 | C#C[C@]1(O)CC[C@@H]2[C@H]3CCC4=CC(=O)CC[C@H]4[C@H]3C(=C)C[C@@]21CC | 177% (inactive) | –
2 | C[C@H]1[C@@H](OC(=O)CCC(=O)O)O[C@@H]2OC3(C)CC[C@H]4[C@H](C)CC[C@@H]1[C@@]24OO3 | -101% | –
3 | CCCCCCCCCCOc1cc2c(=O)c(C(=O)OCC)c[nH]c2cc1OCC | 208% (inactive) | –
4 | COc1cc2c(cc1C(F)(F)F)N(C(=O)Nc1cc(F)cc(-c3cccnc3)c1)CC2 | – | 3760 nM (active)
5 | CC(=O)O[C@@]12CO[C@@H]1C[C@H](O)[C@@]1(C)C(=O)[C@H](O)C3=C(C)[C@@H](OC(=O)[C@H](O)[C@@H](NC(=O)OC(C)(C)C)c4ccccc4)C[C@@](O)([C@@H](OC(=O)c4ccccc4)[C@H]21)C3(C)C | 177% (inactive) | –
6 | NC(=NCc1ccccc1)NC(=O)c1nc(Cl)c(N)nc1N | -99.4% | –
7 | CN1CC[C@H](CN2c3ccccc3Sc3ccccc32)C1 | -79.7% (inactive) | –
8 | CCN(CC)CCCC(C)Nc1ccnc2cc(Cl)ccc12 (stereo not given) | -99% | –
9 | CN(C)c1ccc2nc3ccc(=[N+](C)C)cc-3sc2c1 | – | 4.3 nM (active)
10 | C=Cc1c(C)c2cc3nc(cc4[nH]c(cc5nc(cc1[nH]2)C(C)=C5CCC(=O)OC)c(CCC(=O)O)c4C)[C@@]1(C)C3=CC=C(C(=O)OC)[C@H]1C(=O)OC | 179% [at 14.2 µM] (inactive) | –
11 | O=CN(O)CCCP(=O)(O)O | – | 530 nM (active)
12 | OB1OCc2cc(F)ccc21 | 198% (inactive) | –
13 | CCCCN(CCCC)CC(O)c1cc(Cl)cc2c1-c1ccc(Cl)cc1C2=Cc1ccc(Cl)cc1 (stereo not given) | -97.1% | –
14 | CCc1ccc(OCc2ccccc2C(=O)Nc2ccc3nc(C)cc(N)c3c2)cc1 | -101% | –
15 | Cc1c2oc3c(C)ccc(C(=O)NC4C(=O)NC(C(C)C)C(=O)N5CCCC5C(=O)N(C)CC(=O)N(C)C(C(C)C)C(=O)OC4C)c3nc-2c(C(=O)NC2C(=O)NC(C(C)C)C(=O)N3CCCC3C(=O)N(C)CC(=O)N(C)C(C(C)C)C(=O)OC2C)c(N)c1=O (stereo not given) (I: TVP[Sar][NMeV] / II: TVP[Sar][NMeV]; ester I:1-I:C, II:1-II:C; linker I:N-II:N via Actinocin(9to1); configuration not given here) | – | 2.1 nM (active)
16 | Cn1cncc1[C@@](N)(c1ccc(Cl)cc1)c1ccc2c(c1)c(-c1cccc(Cl)c1)cc(=O)n2C | – | 1680 nM (active)
17 | COc1cc2c(Nc3ccc(NC(=O)c4ccccc4)cc3)ncnc2cc1OCCCN1CCOCC1 | -100% | –
18 | COc1ccc(CCN(C)CCCC(C#N)(c2ccc(OC)c(OC)c2)C(C)C)cc1OC (stereo not given) | -55% (inactive) | –
19 | CCN(CC)CCOc1ccc2c(=O)c3ccc(Cl)cc3n(CCN(CC)CC)c2c1 | -101% | –
20 | C[N+]1(C)CCC(=C(c2ccccc2)c2ccccc2)CC1 | -94.2% [at 14.2 µM] | –

Row | Compound | activity change, negative = inhibition | Potency
21 | C[C@H]1c2cccc(O)c2C(O)=C2C(=O)[C@]3(O)C(O)=C(C(N)=O)C(=O)[C@@H](N(C)C)[C@@H]3[C@@H](O)[C@@H]21 | – | 8410 nM (active)
22 | C[C@@H]1[C@@H](CC(C[C@H]2O[C@@H]3O[C@]4(C)CC[C@@H]5[C@H](C)CC[C@@H]([C@H]2C)[C@@]35OO4)C(=O)NCc2ccc(F)cc2)O[C@@H]2O[C@]3(C)CC[C@H]4[C@H](C)CC[C@@H]1[C@@]24OO3 (stereo not given in full) | -101% | –
23 | Cc1oncc1C(=O)Nc1ccc(C(F)(F)F)cc1 | 171% (inactive) | –
24 | COc1cc(NC(C)CCCN)c2ncccc2c1 (stereo not given) | – | 902 nM (active)
25 | C[C@@H]1CCC2[C@@H](C)[C@@H](O)O[C@@H]3O[C@@]4(C)CC[C@@H]1[C@@]23OO4 (stereo not given in full) | -101% | –
26 | CN1C[C@H](C(=O)N[C@]2(C)O[C@@]3(O)[C@@H]4CCCN4C(=O)[C@H](Cc4ccccc4)N3C2=O)C[C@@H]2c3cccc4[nH]cc(c34)C[C@H]21 | – | 530 nM (active)
27 | COCC(=O)O[C@]1(CCN(C)CCCc2nc3ccccc3[nH]2)CCc2cc(F)ccc2[C@@H]1C(C)C | -102% | –
28 | CNC(=O)c1cc(Oc2ccc(NC(=O)Nc3ccc(Cl)c(C(F)(F)F)c3)cc2)ccn1 | -100% | –
29 | CN1CCN(CCCN2c3ccccc3Sc3ccc(S(=O)(=O)N(C)C)cc32)CC1 | – | 716 nM (active)
30 | CC1=CC(=O)c2ccccc2C1=O | 205% (inactive) | –
31 | Cc1cccc(C)c1OCC(N)C(C)C (stereo not given) | -97.7% | –
32 | CCCC(=O)O[C@]1(C(=O)CCl)[C@H](C)C[C@@H]2[C@H]3CCC4=CC(=O)C=C[C@]4(C)[C@@]3(F)C(=O)C[C@@]21C | -101% | –
33 | C[C@H]1[C@@H](CCC(=O)Nc2ccc(F)cc2)O[C@@H]2O[C@]3(C)CC[C@@H]4[C@H](C)CC[C@@H]1[C@@]24OO3 | -100% | –
34 | O=C(Nc1ccc(Cl)cc1)Nc1ccc(Cl)c(Cl)c1 | -102% | –
35 | COc1cccc(CCc2ccccc2OCC(CN(C)C)OC(=O)CCC(=O)O)c1 (stereo not given) | – | 2980 nM (active)
36 | CCOc1ccccc1O[C@H](c1ccccc1)[C@H]1CNCCO1 | 192% (inactive) | –
37 | CC(=O)N(O)CCCP(=O)(O)O | – | 266 nM (active)
38 | CN(C)CCOC(c1ccccc1)c1ccccc1 | -8.32% (inactive) | –
39 | O=C(C[C@@H]1NCCC[C@@H]1O)Cn1cnc2ccccc2c1=O | – | 2.7 nM (active)
40 | COc1ncnc(NS(=O)(=O)c2ccc(N)cc2)c1OC | – | 1500 nM (active)
